Each structure is given as a SMILES string. A number with no mark means an inactive call. Where a call stands in place of a potency, no number is given. Active and inactive are the calls of the source. The call rests on the fitted dose curve.

Consider 40 compounds from PubChem BioAssay (Tox21).

The target of this test is Acetylcholinesterase (Homo sapiens) (UniProt P22303). Put plainly: Acetylcholinesterase (AChE) small molecule antagonists: enzyme-based qHTS assay with human liver microsomes (AID 1347399). Further: nearly all actives have a fitted effect of over 60% in size. The settings on record: Potency: qHTS inhibition; outcome: qHTS inhibition; series mostly up to 115 µM. A digest of the protocol: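 Recombinant human AChE (50 mU/mL in the enzyme mix) and human liver microsomes (0.25 mg/mL final) were preincubated with compound and NADPH (0.25 mg/mL final) for 30 min at 37 C. Acetylthiocholine/DTNB was then added; thiocholine was read colorimetrically after 10 min at room temperature.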
Sequence of Acetylcholinesterase (Homo sapiens) (P22303 whole entry, looked up): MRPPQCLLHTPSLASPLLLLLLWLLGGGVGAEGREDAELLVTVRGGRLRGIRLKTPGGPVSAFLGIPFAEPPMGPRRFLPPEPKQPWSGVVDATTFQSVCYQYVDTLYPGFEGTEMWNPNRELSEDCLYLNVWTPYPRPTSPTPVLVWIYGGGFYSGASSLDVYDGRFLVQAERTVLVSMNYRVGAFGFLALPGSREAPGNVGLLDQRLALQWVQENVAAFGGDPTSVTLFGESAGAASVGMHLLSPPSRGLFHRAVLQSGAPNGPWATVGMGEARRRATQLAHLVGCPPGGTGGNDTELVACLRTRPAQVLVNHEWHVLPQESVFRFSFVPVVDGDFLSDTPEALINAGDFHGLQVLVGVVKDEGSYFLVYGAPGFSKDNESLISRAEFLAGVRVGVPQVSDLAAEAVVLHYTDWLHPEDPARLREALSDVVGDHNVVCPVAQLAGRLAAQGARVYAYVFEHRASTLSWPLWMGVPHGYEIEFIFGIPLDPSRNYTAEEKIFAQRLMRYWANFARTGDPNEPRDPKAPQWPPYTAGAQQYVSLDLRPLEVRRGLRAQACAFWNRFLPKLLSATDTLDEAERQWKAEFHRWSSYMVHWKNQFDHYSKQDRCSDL
On to `CCC(C)(C)C1CCC(O)CC1` (stereo not given), for which the Potency result was “inactive”. Take `CCOC(=O)NNc1nncc2ccccc12`: the Potency result is “inactive”. As to `CN(C)CCc1c[nH]c2ccc(C[C@H]3COC(=O)N3)cc12`, the Potency result is “inactive”. Turning to `C=CC(=O)OCC(CO)(COC(=O)C=C)COC(=O)C=C`, the Potency entry is “inactive”. Consider `CCN(O)CC`, for which the Potency result is “inactive”. As for `O=C(O)Cc1ccccc1Nc1c(Cl)cccc1Cl`, the Potency entry is “inactive”.

Regarding `ClC/C=C\CCl`, the Potency result was “inactive”. For the compound `COC(=O)Nc1nc2ccc(S(=O)c3ccccc3)cc2[nH]1` (stereo not given), the Potency result was “inactive”. Consider `CC#C[C@]1(O)CC[C@H]2[C@@H]3CCC4=CC(=O)CCC4=C3[C@@H](c3ccc(N(C)C)cc3)C[C@@]21C`, for which the Potency result is “inactive”. For the compound `Cc1ccc2ccccc2n1`, the Potency result was “inactive”. Consider `CC1OC1C1CCC2(C)OC2C1` (stereo not given), for which the Potency result was “inactive”. On to `CCN(Cc1cccc(S(=O)(=O)O)c1)c1ccccc1`, for which the Potency entry is “inactive”. Still for that read-out and setting: as for `COC1=C(OC)C(=O)C(CCCCCCCCCCO)=C(C)C1=O`, the entry is “inactive”. With `Cc1cccc(N(C)C(=S)Oc2ccc3ccccc3c2)c1`, the Potency result was “inactive”. With `Cc1cc(C)c(C(=O)O)c(C)c1`, the Potency entry is “inactive”. Consider `CC(C)(O)c1coc(S(=O)(=O)NC(=O)Nc2c3c(cc4c2CCC4)CCC3)c1`, for which the Potency result was “inactive”. Consider `CCCCCCCCN(C)C`, for which the Potency entry is “inactive”. As to `CC(C)(C)[C@@H](O)[C@@H](Cc1ccc(Cl)cc1)n1cncn1`, the Potency result was “inactive”. As for `COC1CCC=CO1` (stereo not given), the Potency entry is “inactive”. As to `O=c1cc(-c2ccccc2)oc2ccccc12`, the Potency result was “inactive”. As for `O=C1[C@@H]2[C@H]3CC[C@H](C3)[C@@H]2C(=O)N1CCCCN1CCN(c2ncccn2)CC1`, the Potency entry was “inactive”. For `C=C(C)C(=O)OCC(CC)(COC(=O)C(=C)C)COC(=O)C(=C)C`, the Potency entry is “inactive”. For the compound `CCCCCC1C(=O)CCC1CC(=O)OC` (stereo not given), the Potency result was “inactive”. The same measure, in the same setting: as for `O=C(O)Cc1ccccc1Oc1ccc(Cl)cc1Cl`, the entry is “inactive”; as for `C=CCCCCCC`, “inactive”; as for `CC(=O)Oc1ccc(C2(c3ccc(OC(C)=O)cc3)Oc3ccccc3NC2=O)cc1`, “inactive”. Take `C=C(C)C(=O)OCCCCCCCC(C)C`: the Potency entry was “inactive”. On to `CN(C)Cc1cc(C(C)(C)C)c(O)c(C(C)(C)C)c1`, for which the Potency result was “inactive”. The same measure, in the same setting: as for `Cc1c[nH]c(=O)[nH]c1=O`, the entry is “inactive”; as for `Clc1sc(Cl)c(Cl)c1Cl`, “inactive”.

`COc1cc(-c2ccc(=O)[nH]n2)ccc1OC(F)F`: the Potency result was “inactive”. Take `CCOC(C)OCC`: the Potency result was “inactive”.

Regarding `CCCCCCCCC(CCCCCC)C(=O)O` (stereo not given), the Potency result was “inactive”. Consider `O=C1c2ccccc2CCc2ccccc21`, for which the Potency result was “inactive”. In the case of `CCCCCCCCCCCCCCCCBr`, the activity change, negative = inhibition is 0.57% [at 23.6 µM]. Consider `CC(=O)O[Si](C)(OC(C)=O)OC(C)=O`, for which the Potency entry is “inactive”.

For the compound `CCc1ccc2c(c1)C(=O)c1ccccc1C2=O`, the Potency result is “inactive”. In the case of `CC(=O)O[C@H]1C[C@@H]2CC[C@@]1(C)C2(C)C`, the Potency entry is “inactive”.

As for `C=CC(=O)OCCOC(=O)C=C`, the Potency entry was “inactive”. For the compound `O=C1[C@H](CC[C@H](O)c2ccc(F)cc2)[C@@H](c2ccc(O)cc2)N1c1ccc(F)cc1`, the Potency result was “inactive”.
